Results on seven molecules are retold here after PubChem BioAssay (Tox21).

Several values for one entry are separate records, joined by “and”; a condition that tells them apart may be missing. Equal values may be shown once. Records with an inconclusive call do not appear. Some structures have more than one record in an assay (separate samples or runs), and their calls can disagree. Activity calls are given as the source filed them. Unless noted, calls come from the whole dose curve; as a rule, active = well fitted curve in the direction sought with a large enough effect in the repeat runs; inconclusive = weak or mixed curves; inactive = no such curve, though single readings can be large; an effect the other way counts as inactive or inconclusive.

The nature of assay [1]: qHTS assay to identify small molecule agonists of the hypoxia (HIF-1) signaling pathway - cell viability counter screen (AID 1224844; calls by dose curve; note: nearly all actives have a fitted effect of over 50% in size; note: potency is the fitted concentration of half-maximal effect; for activity change, negative = cytotoxicity: % is set by controls: 0 for no effect and ±100 for the full control effect). Put shortly: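 ME-180 HRE-bla cells, 2,000/well, 0.5% dialyzed FBS; 5 hr settle, 17 hr compound at 37C/5% CO2; CCF4-AM reporter read first, then CellTiter-Glo luminescence after 30 min RT.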
Assay [2] in a line: qHTS assay to identify small molecule agonists of the hypoxia (HIF-1) signaling pathway (AID 1224846; active = well fitted activation curve with a large enough effect in the signal ratio in the repeat runs, not every such curve was filed as active; the % refers to the signal ratio; note: % is set by controls: 0 for no effect and ±100 for the full control effect). The method, boiled down:
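Cell line: CellSensor HRE-bla ME-180; 2,000 cells/well; 0.5% dialyzed FBS; 5 h preincubation; DMSO compound pin transfer; 17 h, 37C, 5% CO2; CCF4-AM added; bla FRET signal scored for activation.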
In general terms: Quantitative high-throughput screening tests each substance at several concentrations.

Assay [3] in a line: qHTS assay to identify small molecule agonists of H2AX - cell viability counter screen (AID 1224847; calls by dose curve; note: nearly all actives have a fitted effect of over 30% in size; note: potency is the fitted concentration of half-maximal effect). Put shortly:
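Read-out: CellTiter-Glo luminescence, 30 min RT. Cells: wild-type CHO-K1, 1000/well, 10% FBS, plated overnight at 37C. Treatment: 15 concentrations, 3 hr, 37C, 0.76% DMSO.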

A short description of assay [4]: qHTS assay to identify small molecule agonists of the estrogen related receptor (ERR) signaling pathway from Tox21 library (AID 1224849; calls by dose curve; note: % is set by controls: 0 for no effect and ±100 for the full control effect; nearly all actives have a fitted effect of over 15% in size). The following applies: ERR reporter cell line, ONE-Glo luciferase, 18 h; at 92.4 µM (top of the series) unless noted. Put shortly:
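ERR cells, 6 h pre-incubation 37 C/5% CO2; cpd in DMSO pinned; 18 h 37 C; ONE-Glo added, 30 min RT; luminescence read. Agonist mode, qHTS.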

A short description of assay [5]: qHTS RealTime-Glo MT Cell Viability Assay in HepG2 cells - 24 hour (AID 1224867). For activity change, negative = cytotoxicity: % is set by controls: 0 for no effect and ±100 for the full control effect. Note: nearly all actives have a fitted effect of over 50% in size. Note: potency is the fitted concentration of half-maximal effect. Put shortly:
(§1)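 Compound treatment began 5 h after plating HepG2 cells (600/well) with NanoLuc luciferase and prosubstrate. Plates stayed at 37 C for 40 h; luminescence was captured at six time points, 0 h through 40 h.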

Assay [6] can be described thus: qHTS RealTime-Glo MT Cell Viability Assay in HEK293 cells - 32 hour (AID 1224868). For activity change, negative = cytotoxic: top concentration of the series differs between compounds; % is set by controls: 0 for no effect and ±100 for the full control effect. Note: nearly all actives have a fitted effect of over 50% in size. Note: potency is the fitted concentration of half-maximal effect. The method, boiled down: (§2)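 Quantitative high-throughput screen of the Tox21 10K library in HEK293: cells and RealTime-Glo reagents plated together, compound added at 5 h, luminescence monitored through 40 h at 37 C.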
A short description of assay [7]: A CellTox Green Cytotoxicity Assay to monitor cytotoxicity in HEK293 cells - 0 hour (AID 1224869). Note: % is set by controls: 0 for no effect and ±100 for the full control effect; nearly all actives have a fitted effect of over 50% in size. The method, boiled down: (§3)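 Nonlytic real-time cytotoxicity: HEK293 + CellTox Green reagent plated, 5 h preincubation, pintool compound addition (23 nL in DMSO), 37 C for 40 h, fluorescence measured at successive time points.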
The nature of assay [8]: qHTS RealTime-Glo MT Cell Viability Assay in HepG2 cells - 40 hour (AID 1224870). Note: nearly all actives have a fitted effect of over 50% in size. Note: potency is the fitted concentration of half-maximal effect. Put shortly:
(§4)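 Real-time viability: cells seeded at 600 per well together with NanoLuc and cell-permeant prosubstrate, compounds added after 5 h incubation. Luminescence tracked at 0, 8, 16, 24, 32 and 40 h of exposure.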

Assay [9] in a line: A CellTox Green Cytotoxicity Assay to monitor cytotoxicity in HEK293 cells - 40 hour (AID 1224871). Note: nearly all actives have a fitted effect of over 45% in size. Note: potency is the fitted concentration of half-maximal effect. Put shortly: as §3
Assay [10] is described as follows: qHTS RealTime-Glo MT Cell Viability Assay in HEK293 cells - 16 hour (AID 1224872). Put shortly: as §2
The nature of assay [11]: A CellTox Green Cytotoxicity Assay to monitor cytotoxicity in HEK293 cells - 24 hour (AID 1224875). Note: nearly all actives have a fitted effect of over 45% in size. Note: potency is the fitted concentration of half-maximal effect. Put shortly: as §3
Assay [12] is described as follows: qHTS RealTime-Glo MT Cell Viability Assay in HepG2 cells - 32 hour (AID 1224877). Note: nearly all actives have a fitted effect of over 55% in size. Note: potency is the fitted concentration of half-maximal effect. The method, boiled down: as §1
The nature of assay [13]: A CellTox Green Cytotoxicity Assay to monitor cytotoxicity in HepG2 cells - 40 hour (AID 1224879). Note: nearly all actives have a fitted effect of over 40% in size. Note: potency is the fitted concentration of half-maximal effect. The method, boiled down: (§5)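 Read-out is fluorescence of a cyanine dye excluded from live cells that stains DNA of dead HepG2 cells, with signal proportional to cytotoxicity. Plates were read at 0, 8, 16, 24, 32 and 40 h after compound addition.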
Assay [14] is described as follows: qHTS RealTime-Glo MT Cell Viability Assay in HEK293 cells - 0 hour (AID 1224880). Note: top concentration of the series differs between compounds; % is set by controls: 0 for no effect and ±100 for the full control effect; nearly all actives have a fitted effect of over 45% in size. The method, boiled down:
(§6)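 Cells were seeded together with NanoLuc luciferase and a prosubstrate that viable cells reduce to a luciferase substrate. After a 5 h incubation at 37 C/5% CO2, compounds were added and luminescence was measured repeatedly during 40 h of treatment.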

A short description of assay [15]: qHTS RealTime-Glo MT Cell Viability Assay in HepG2 cells - 8 hour (AID 1224873). Note: nearly all actives have a fitted effect of over 55% in size. Note: potency is the fitted concentration of half-maximal effect. The method, boiled down:
as §4

Assay [16] is described as follows: qHTS RealTime-Glo MT Cell Viability Assay in HEK293 cells - 40 hour (AID 1224874). Note: nearly all actives have a fitted effect of over 50% in size. Note: potency is the fitted concentration of half-maximal effect. As to conditions: RealTime-Glo luminescence; max response: stronger effect = lower value. Put shortly: as §6
Assay [17] is described as follows: A CellTox Green Cytotoxicity Assay to monitor cytotoxicity in HepG2 cells - 16 hour (AID 1224876). Note: nearly all actives have a fitted effect of over 45% in size. Note: potency is the fitted concentration of half-maximal effect. The method, boiled down:
as §5

A short description of assay [18]: A CellTox Green Cytotoxicity Assay to monitor cytotoxicity in HepG2 cells - 24 hour (AID 1224878). Note: nearly all actives have a fitted effect of over 45% in size. Note: potency is the fitted concentration of half-maximal effect. The method, boiled down: as §5
Assay [19] in a line: qHTS assay to identify small molecule antagonists of the estrogen related receptor (ERR) signaling pathway from Tox21 library (AID 1224848). Put shortly:
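Reading was by luminescence 30 min after ONE-Glo addition. Before that, ERR cells at 2,000 per well had rested 6 h at 37 C/5% CO2 and then received pin-tooled compounds in DMSO for 18 h at 37 C.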

For `c1ccc(N=NNc2ccccc2)cc1`, the Potency result in assay [1], in [2], in assay [5], in assay [6], in [7] and in assay [8] was “inactive” throughout. The Potency entry in assay [10], in assay [12] and in [14] was “inactive” in each case. The Potency was 92.9 µM (active) and 101 µM (active) in assay [3]; 45.2 µM (active) and 43.6 µM (active) in assay [9]; 50.7 µM (active) in assay [11]; 49 µM (active) in assay [13]. Also, the activity change, positive = activation in assay [4] was 51.9% (active) and 0.0484% (inactive).
As for `Clc1c(Cl)c(Cl)c(Cl)c(Cl)c1Cl`, the activity change, negative = cytotoxicity in assay [1] was 4.74% [at 6.97 µM] (inactive); in assay [3], -1.8% [at 14 µM] (inactive); in assay [5], -0.564% [at 6.97 µM] (inactive); in [10] it was 3.93% [at 6.97 µM] (inactive); in assay [14], 2.6% [at 6.97 µM] (inactive). Besides, in assay [2], the activation is -0.723% [at 7.01 µM] (inactive). Moreover, the activity change, negative = cytotoxic in [6] was 0.699% [at 6.97 µM] (inactive); in [8] it was 0.985% [at 6.97 µM] (inactive); in [12], 0.7% [at 6.97 µM] (inactive). Moreover, the cytotoxicity in assay [7] is -0.372% [at 6.97 µM] (inactive); in [18] it was 0.224% [at 6.97 µM] (inactive). The cytotoxicity increase is -20.6% [at 6.97 µM] (inactive) in assay [9], 0.26% [at 6.97 µM] (inactive) in assay [17] and -0.205% [at 6.97 µM] (inactive) in assay [13]. Besides, the viability change, negative = cytotoxic in [15] was 1.69% [at 6.97 µM] (inactive). In addition, the max response in assay [16] was 8.77% (inactive). Further, the activity change in assay [11] is -16.1% [at 6.97 µM, stronger effect = higher value] (inactive).
As to `Fc1ccc(C(OCCN2CCN(CCCc3ccccc3)CC2)c2ccc(F)cc2)cc1`, the Potency in assay [1] is 16.9 µM (active); in assay [3] it was 55.2 µM (active); in assay [19], 6.68 µM (active); in assay [5], 23.9 µM (active); in [6], 9.52 µM (active); in assay [8], 26.8 µM (active). The Potency in assay [9] is 21.3 µM (active); in assay [15] it was 23.9 µM (active); in assay [16], 9.52 µM (active); in assay [11], 23.9 µM (active); in assay [17], 23.9 µM (active); in assay [12], 23.9 µM (active). In addition, the Potency in [18] and in assay [13] was 23.9 µM (active) throughout. Also, the activity change, positive = activation in assay [4] is -58.9% [at 42.5 µM] (inactive). Besides, the Potency result in [7] and in [14] was “inactive” throughout.
Consider `CCOP(=S)(OCC)SC(CCl)N1C(=O)c2ccccc2C1=O` (stereo not drawn), for which the Potency result in [1], in [2], in assay [3], in assay [5], in assay [6] and in assay [7] was “inactive” throughout. The Potency result in assay [8], in assay [9], in assay [15], in assay [11], in assay [17] and in assay [12] was “inactive” in each case. For the same molecule, the activity change, positive = activation in assay [4] was -14.9% (inactive). Also, the max response in assay [16] is 6.49% (inactive).
Turning to `Brc1cccc(-c2ccccc2)c1`, the Potency result in assay [1], in assay [2], in assay [5], in [6], in assay [7] and in [8] was “inactive” each time. The Potency result in assay [10], in [15], in [17], in assay [12], in assay [18] and in assay [13] was “inactive” each time. In addition, in assay [14], the Potency result is “inactive”. Also, the activity change, positive = activation in assay [4] is -0.973% (inactive). For the same molecule, the Potency in assay [9] was 39.2 µM (active).
`CNN`: the Potency result in assay [1], in assay [2], in assay [3], in [5], in assay [6] and in assay [7] was “inactive” throughout. In addition, the Potency entry in assay [8], in assay [9], in assay [10], in assay [15], in [11] and in [17] was “inactive” each time. In addition, the Potency entry in assay [12], in assay [18], in assay [13] and in assay [14] was “inactive” throughout.
As to `BrCCCBr`, the Potency result in [1], in [2], in [3], in [5], in assay [6] and in [7] was “inactive” throughout. The Potency entry in assay [9], in assay [10], in assay [15], in assay [11], in assay [17] and in [12] was “inactive” throughout. Also, the Potency result in assay [18], in assay [13] and in assay [14] was “inactive” each time.
